10 compounds from PubChem BioAssay (NCI) can be followed below.

Assay [1] is described as follows: NCI Yeast Anticancer Drug Screen. Data for the rad50 strain (AID 155).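 Note: 0% = growth of vehicle-only cultures of the same strain.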 Conditions: S. cerevisiae rad50 strain growth inhibition, hits give high values. The procedure, abridged: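 DNA repair mutant yeast, compound exposure, growth read-out; inhibition is taken relative to vehicle.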
Assay [2] is described as follows: NCI Yeast Anticancer Drug Screen. Data for the mec2-1 strain (AID 157). Conditions: S. cerevisiae mec2-1 strain, hits give high values. The gist of the method: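 Yeast mec2-1 mutant treated with compound. Readout: growth inhibition vs vehicle controls.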
Assay [3] in a line: NCI Yeast Anticancer Drug Screen. Data for the sgs1 mgt1 strain (AID 161).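 Note: 0% = growth of cultures given vehicle only.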 Conditions: S. cerevisiae sgs1 mgt1 strain, hits give high values. The procedure, abridged: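 Read-out: growth inhibition vs vehicle controls. Cells: mutant yeast strain deficient in DNA damage repair.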
Assay [4] can be described thus: NCI Yeast Anticancer Drug Screen. Data for the cln2 rad14 strain (AID 165).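 Note: 0% = growth equal to vehicle treated cultures.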 Conditions: S. cerevisiae cln2 rad14 strain, hits give high values. The procedure, abridged: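 cln2 rad14 yeast strain; compound exposure; growth inhibition read vs vehicle controls.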
Assay [5] is described as follows: NCI Yeast Anticancer Drug Screen. Data for the bub3 strain (AID 167). Conditions: S. cerevisiae bub3 mutant strain, hits give high values. The procedure, abridged: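 In this screen, a yeast mutant lacking normal mitotic checkpoint function is challenged with compound. Relative growth versus vehicle gives the inhibition value.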
The nature of assay [6]: NCI Yeast Anticancer Drug Screen. Data for the mlh1 rad18 strain (AID 175). Conditions: S. cerevisiae mlh1 rad18 strain growth inhibition, hits give high values. The procedure, abridged:
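Yeast w/ defined DNA-repair lesions; compound exposure; growth vs vehicle controls → % inhibition.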

Where [7] appears, read: at 5.0 µM (retest, dose inferred, filed as 0.5).
The mark [8] stands for this setting: at 50.0 µM (retest, dose inferred, filed as 5.0).

The structures appear in SMILES notation. About 79,000 compounds went through this panel and 15% of them were active in at least one assay; those are over-represented in the sample as a whole. Unmarked numbers belong to inactive results. Activity calls are given as the source filed them. Cut-off read from the data, not from the text of the source: active = growth inhibition above about 70%; inactive = the rest.

Regarding `CNC(Cc1ccccc1)c1ccc(OC)c2ccccc12` (stereo not given), the growth inhibition in assay [1] (setting [7]) was 3%; in assay [1] (setting [8]), 9%; in assay [1] (at 50.0 µM) it was 18.2%; in assay [2] (setting [7]), 6%; in assay [2] (setting [8]), -16%; in assay [2] (at 50.0 µM), 10.2%. Further, the growth inhibition in assay [3] (setting [7]) was -3%; in assay [3] (setting [8]) it was -10%; in assay [3] (at 50.0 µM), 14.8%; in assay [4] (setting [7]), -1%; in assay [4] (setting [8]), 11%; in assay [4] (at 50.0 µM) it was 7.7%. For the same compound, the growth inhibition in assay [5] (setting [7]) is 27%; in assay [5] (setting [8]) it was 25%; in assay [5] (at 50.0 µM), 51.7%; in assay [6] (setting [7]) it was -2%; in assay [6] (setting [8]), 40%; in assay [6] (at 50.0 µM) it was 21.6%.

With `COc1ccc(CN(C)c2c(C)ccc3ccccc23)cc1`, the growth inhibition is 10% in assay [1] (setting [7]); 85% (active) in assay [1] (setting [8]); 5.3% in assay [1] (at 50.0 µM); 2% in assay [2] (setting [7]); 58% in assay [2] (setting [8]); -2.9% in assay [2] (at 50.0 µM). Also, the growth inhibition in assay [3] (setting [7]) is 2%; in assay [3] (setting [8]), 78% (active); in assay [3] (at 50.0 µM), 23.3%; in assay [4] (setting [7]), 2%; in assay [4] (setting [8]) it was 59%; in assay [4] (at 50.0 µM), -15.2%. Moreover, the growth inhibition in assay [5] (setting [7]) is 1%; in assay [5] (setting [8]), 98% (active); in assay [5] (at 50.0 µM), 79.6% (active); in assay [6] (setting [7]), 3%; in assay [6] (setting [8]) it was 78% (active); in assay [6] (at 50.0 µM), 13.2%.

Turning to `N[C@H](C(=O)O)[C@@H]1CC(Cl)=NO1`, the growth inhibition was 63% in assay [1] (setting [7]); 97% (active) in assay [1] (setting [8]); 83.7% (active) in assay [1] (at 50.0 µM); 98% (active) in assay [2] (setting [7]); 96% (active) in assay [2] (setting [8]); 89.8% (active) in assay [2] (at 50.0 µM). The growth inhibition in assay [3] (setting [7]) was 59%; in assay [3] (setting [8]), 96% (active); in assay [3] (at 50.0 µM), 84.5% (active); in assay [4] (setting [7]), 68%; in assay [4] (setting [8]), 96% (active); in assay [4] (at 50.0 µM), 85.2% (active). For the same compound, the growth inhibition in assay [5] (setting [7]) is 68%; in assay [5] (setting [8]), 97% (active); in assay [5] (at 50.0 µM), 88.5% (active); in assay [6] (setting [7]) it was 86% (active); in assay [6] (setting [8]), 97% (active); in assay [6] (at 50.0 µM) it was 84.8% (active).

Regarding `CCN(CC)CCCNc1nccc2c(C)c3[nH]c4ccncc4c3cc12`, the growth inhibition in assay [1] (setting [7]) was 41%; in assay [1] (setting [8]), 54%; in assay [1] (at 50.0 µM), 59.4%; in assay [2] (setting [7]), 18%; in assay [2] (setting [8]), 33%; in assay [2] (at 50.0 µM) it was -2%. In addition, the growth inhibition in assay [3] (setting [7]) was 38%; in assay [3] (setting [8]), 43%; in assay [3] (at 50.0 µM), -1.7%; in assay [4] (setting [7]) it was 19%; in assay [4] (setting [8]), 23%; in assay [4] (at 50.0 µM) it was 10.1%. Further, the growth inhibition in assay [5] (setting [7]) is 24%; in assay [5] (setting [8]), 22%; in assay [5] (at 50.0 µM), -6.45%; in assay [6] (setting [7]) it was 48%; in assay [6] (setting [8]), 64%; in assay [6] (at 50.0 µM), -36.5%.

`CN(C)CCC(=O)/C=C/c1ccccc1`: the growth inhibition in assay [1] (setting [7]) was -2%; in assay [1] (setting [8]), 3%; in assay [1] (at 50.0 µM), 53%; in assay [2] (setting [7]), -1%; in assay [2] (setting [8]), 5%; in assay [2] (at 50.0 µM) it was 38%. For the same compound, the growth inhibition was -3% in assay [3] (setting [7]); 1% in assay [3] (setting [8]); 75.9% (active) in assay [3] (at 50.0 µM); -2% in assay [4] (setting [7]); 1% in assay [4] (setting [8]); 38.1% in assay [4] (at 50.0 µM). In addition, the growth inhibition in assay [5] (setting [7]) is -3%; in assay [5] (setting [8]), 11%; in assay [5] (at 50.0 µM), 61%; in assay [6] (setting [7]) it was -3%; in assay [6] (setting [8]), 4%; in assay [6] (at 50.0 µM), 63.1%.

Turning to `CC1N=C(Cc2ccccc2)SC1C` (stereo not given), the growth inhibition in assay [1] (setting [7]) was -2%; in assay [1] (setting [8]), 81% (active); in assay [1] (at 50.0 µM) it was 74.5% (active); in assay [2] (setting [7]), -5%; in assay [2] (setting [8]), 85% (active); in assay [2] (at 50.0 µM) it was 86.1% (active). Also, the growth inhibition in assay [3] (setting [7]) is 0%; in assay [3] (setting [8]), 87% (active); in assay [3] (at 50.0 µM), 86.8% (active); in assay [4] (setting [7]), -9%; in assay [4] (setting [8]) it was 85% (active); in assay [4] (at 50.0 µM), 88% (active). Besides, the growth inhibition was 0% in assay [5] (setting [7]); 83% (active) in assay [5] (setting [8]); 88.3% (active) in assay [5] (at 50.0 µM); -1% in assay [6] (setting [7]); 84% (active) in assay [6] (setting [8]); 85.8% (active) in assay [6] (at 50.0 µM).

Take `CCN(CC)CCCC(Nc1c2ccc(Cl)cc2nc2ccc(OC)cc12)c1cccs1` (stereo not given): the growth inhibition in assay [1] (setting [7]) is 91% (active); in assay [1] (setting [8]), 74% (active); in assay [1] (at 50.0 µM) it was 81.5% (active); in assay [2] (setting [7]) it was 91% (active); in assay [2] (setting [8]), 72% (active); in assay [2] (at 50.0 µM), 35.2%. The growth inhibition in assay [3] (setting [7]) is 92% (active); in assay [3] (setting [8]), 75% (active); in assay [3] (at 50.0 µM) it was 65.9%; in assay [4] (setting [7]) it was 87% (active); in assay [4] (setting [8]) it was 62%; in assay [4] (at 50.0 µM), 74.8% (active). The growth inhibition is 90% (active) in assay [5] (setting [7]); 68% in assay [5] (setting [8]); 68.9% in assay [5] (at 50.0 µM); 91% (active) in assay [6] (setting [7]); 72% (active) in assay [6] (setting [8]); 62.5% in assay [6] (at 50.0 µM).

Take `COC1/C=C/OC2(C)Oc3c(C)c(OC(C)=O)c4c(c3C2=O)C(=O)C=C(NC(=O)/C(C)=C\C=C\C(C)C(O)C(C)C(O)C(C)C(OC(C)=O)C1C)C4=O` (stereo not given): the growth inhibition was 6% in assay [1] (setting [7]); 70% (active) in assay [1] (setting [8]); 53.4% in assay [1] (at 50.0 µM); -44% in assay [2] (setting [7]); 87% (active) in assay [2] (setting [8]); 50% in assay [2] (at 50.0 µM). Further, the growth inhibition is 1% in assay [3] (setting [7]); 52% in assay [3] (setting [8]); 6% in assay [3] (at 50.0 µM); 3% in assay [4] (setting [7]); 96% (active) in assay [4] (setting [8]); 69.8% in assay [4] (at 50.0 µM). Besides, the growth inhibition is 0% in assay [5] (setting [7]); 85% (active) in assay [5] (setting [8]); 42.6% in assay [5] (at 50.0 µM); 5% in assay [6] (setting [7]); 90% (active) in assay [6] (setting [8]); 46.5% in assay [6] (at 50.0 µM).

Take `CCN(CC)CCCNc1ncc(C)c2c1c1ccc3c(O)cccc3c1n2C`: the growth inhibition in assay [1] (setting [7]) was 22%; in assay [1] (setting [8]) it was 62%; in assay [1] (at 50.0 µM) it was 29.3%; in assay [2] (setting [7]), 8%; in assay [2] (setting [8]), 7%; in assay [2] (at 50.0 µM), -0.35%. For the same compound, the growth inhibition was 21% in assay [3] (setting [7]); 40% in assay [3] (setting [8]); -31.9% in assay [3] (at 50.0 µM); 8% in assay [4] (setting [7]); 8% in assay [4] (setting [8]); -17.4% in assay [4] (at 50.0 µM). In addition, the growth inhibition in assay [5] (setting [7]) is 19%; in assay [5] (setting [8]) it was 35%; in assay [5] (at 50.0 µM), -9.95%; in assay [6] (setting [7]) it was 17%; in assay [6] (setting [8]) it was 34%; in assay [6] (at 50.0 µM) it was -3.05%.

On to `O=S(=O)(O)SCCNCCCCCC1CCCCC1`, for which the growth inhibition in assay [1] (setting [7]) is 20%; in assay [1] (setting [8]), 87% (active); in assay [1] (at 50.0 µM), 15.3%; in assay [2] (setting [7]), 27%; in assay [2] (setting [8]), 94% (active); in assay [2] (at 50.0 µM), 22.5%. The growth inhibition in assay [3] (setting [7]) is 19%; in assay [3] (setting [8]), 83% (active); in assay [3] (at 50.0 µM), 65.5%; in assay [4] (setting [7]), 32%; in assay [4] (setting [8]), 71% (active); in assay [4] (at 50.0 µM), 18.6%. Moreover, the growth inhibition is 17% in assay [5] (setting [7]); 95% (active) in assay [5] (setting [8]); 52.2% in assay [5] (at 50.0 µM); 34% in assay [6] (setting [7]); 93% (active) in assay [6] (setting [8]); 30.6% in assay [6] (at 50.0 µM).
